From PubChem BioAssay (EPA / NIEHS)
Inconclusive results are not listed. Active and inactive are the calls of the source. The calls were made as follows, unless noted: active = hit-call score of the fitted dose curve at least 0.9, where 1 is the maximum; inactive = score below 0.9.

Assays:
[1] = BSK_SAg_PBMCCytotoxicity: PBMC Cytotoxicity Assessment in the BioMAP Diversity Plus: SAg Assay (AID 2283093); conditions: primary human HUVEC with PBMC;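 also: PBMC viability measured as Alamar Blue reduction fluorescence at 546/580 nm; fitted both ways against DMSO so a hit may be loss or gain of signal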
Outline: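 Alamar Blue reduction (6 h, ex/em 546/580 nm) read after 90 h culture of PBMC pre-dosed 1 h then stimulated with SEB plus TSST-1, 20 ng/mL each. Gain or loss of signal fitted relative to DMSO.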

[2] = read-out: Interleukin-8 (IL8), CXCL8 (gene 3576); test: BSK_SAg_IL8: BioMAP Diversity Plus: SAg Assay for Interleukin-8 (IL8) Biomarker Activity (AID 2283094); conditions: primary human HUVEC with PBMC; actives raise or lower the signal
Outline: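 HUVEC/PBMC co-culture, 24 h post-dose; IL-8 by ELISA. Gain or loss of signal fitted bidirectionally vs DMSO baseline.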

[3] = BSK_SAg_Proliferation: Cell Proliferation Assessment in the BioMAP Diversity Plus: SAg Assay (AID 2283095); conditions: primary human HUVEC with PBMC;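 also: relative cell number as total protein by SRB absorbance in sub-confluent culture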
Outline: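 HUVEC/PBMC co-culture, 96-well. TCA-fixed (10%), 0.1% SRB stain, A560 at 96 h. Protein content used as viability readout; bidirectional fitting vs DMSO control.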

[4] = BSK_SAg_SRB: Viability Assessment in the BioMAP Diversity Plus: SAg Assay (AID 2283096); conditions: primary human HUVEC with PBMC;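 also: cells read one day after compound addition; hits may be either gain or loss of signal compared with DMSO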
Outline: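 SRB absorbance at 560 nm served as the viability read-out. Cells (HUVEC plus peripheral blood mononuclear cells) were TCA-fixed and stained 24 h post-dosing; activity fitted in both directions against DMSO controls.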

[5] = TOX21_p53_BLA_p2_viability: Viability Assessment in the Tox21 HCT-116 p53 Agonism Beta-lactamase Assay, Phase 2 (AID 2283591; active = hit-call score of the fitted dose curve at least 0.9, where 1 is the maximum;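 also: actives lower the ATP signal meaning cytotoxicity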)
Outline: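 Cytotoxicity readout: CellTiter-Glo ATP luminescence, 30 min at room temperature, after the beta-lactamase read. Cells were HCT116 exposed 16 h at 37C to compounds pin-transferred at 217-fold dilution from DMSO stocks.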

[6] = target: Cellular tumor antigen p53 (Homo sapiens) (UniProt P04637); test: TOX21_p53_BLA_p2_ratio: Tox21 HCT-116 p53 Agonism Beta-lactamase Assay, Ratio, Phase 2 (AID 2283592; active = hit-call score of the fitted dose curve at least 0.9, where 1 is the maximum)
Chain of Cellular tumor antigen p53 (Homo sapiens) (P04637 whole entry, looked up): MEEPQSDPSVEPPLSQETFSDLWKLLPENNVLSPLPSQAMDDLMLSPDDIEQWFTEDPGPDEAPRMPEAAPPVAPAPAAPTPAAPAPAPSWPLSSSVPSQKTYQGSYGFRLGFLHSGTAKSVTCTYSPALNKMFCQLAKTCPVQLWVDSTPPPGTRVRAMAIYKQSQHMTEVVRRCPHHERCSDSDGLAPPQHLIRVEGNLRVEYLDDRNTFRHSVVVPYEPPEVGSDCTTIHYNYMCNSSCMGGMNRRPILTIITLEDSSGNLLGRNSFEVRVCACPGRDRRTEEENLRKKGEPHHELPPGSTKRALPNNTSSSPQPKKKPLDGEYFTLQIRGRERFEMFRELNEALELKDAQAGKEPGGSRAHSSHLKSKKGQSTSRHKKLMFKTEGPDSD
Outline: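 First, HCT116 reporter cells settle for 5 h at 37C. Next, DMSO compound solutions are pinned in (217-fold dilution) and left 16 h. Finally, CCF4-AM substrate is loaded 2 h at room temperature and the 460/530 nm ratio read.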

[7] = TOX21_p53_BLA_p3_viability: Viability Assessment in the Tox21 HCT-116 p53 Agonism Beta-lactamase Assay, Phase 3 (AID 2283593; active = hit-call score of the fitted dose curve at least 0.9, where 1 is the maximum;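 also: cells exposed to compound for 16 h before reading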)
Outline: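 Cellular ATP was quantified by CellTiter-Glo luminescence, read after 30 min at room temperature. Beforehand, HCT116 cells (4000/well) received compound 5 h post-seeding, 217-fold diluted from DMSO, then incubated 16 h at 37C.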

[8] = target: Cellular tumor antigen p53 (Homo sapiens) (UniProt P04637); test: TOX21_p53_BLA_p3_ratio: Tox21 HCT-116 p53 Agonism Beta-lactamase Assay, Ratio, Phase 3 (AID 2283596; active = hit-call score of the fitted dose curve at least 0.9, where 1 is the maximum)
Outline: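 Cells were seeded at 4000/well, rested 5 h at 37C, then dosed with DMSO compound solutions (217-fold dilution) for 16 h. CCF4-AM substrate was loaded for 2 h at room temperature, and the 460/530 nm emission ratio was fitted for gain of signal versus DMSO.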

[9] = TOX21_p53_BLA_p4_viability: Viability Assessment in the Tox21 HCT-116 p53 Agonism Beta-lactamase Assay, Phase 4 (AID 2283597; active = hit-call score of the fitted dose curve at least 0.9, where 1 is the maximum;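 also: hits lower the luminescence signal meaning cytotoxicity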)
Outline: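 4000 HCT116 cells per well; 5 h attachment; compounds from DMSO, 217-fold dilution; 16 h at 37C. Then CCF4-AM, 2 h RT, followed by CellTiter-Glo, 30 min RT, luminescence. Decrease = cytotoxicity.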

[10] = target: Cellular tumor antigen p53 (Homo sapiens) (UniProt P04637); test: TOX21_p53_BLA_p5_ratio: Tox21 HCT-116 p53 Agonism Beta-lactamase Assay, Ratio, Phase 5 (AID 2283599; active = hit-call score of the fitted dose curve at least 0.9, where 1 is the maximum)
Outline: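 Beta-lactamase reporter ratio (blue 460 nm over green 530 nm, 405 nm excitation) after 2 h CCF4-AM loading, in HCT-116 cells exposed 16 h at 37 C to compounds pinned at 217-fold dilution. Increases relative to DMSO baseline scored.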

[11] = TOX21_p53_BLA_p5_viability: Viability Assessment in the Tox21 HCT-116 p53 Agonism Beta-lactamase Assay, Phase 5 (AID 2283600; active = hit-call score of the fitted dose curve at least 0.9, where 1 is the maximum)
Outline: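 Decreased CellTiter-Glo luminescence denotes lost viability. Exposure: 16 h at 37C, 5% CO2, with compounds from DMSO stocks diluted 217-fold in wells of 4000 cells.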

[12] = target: Cellular tumor antigen p53 (Homo sapiens) (UniProt P04637); test: TOX21_p53_BLA_p4_ratio: Tox21 HCT-116 p53 Agonism Beta-lactamase Assay, Ratio, Phase 4 (AID 2283601; active = hit-call score of the fitted dose curve at least 0.9, where 1 is the maximum)
Outline: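 Signal is the blue/green (460nm/530nm) ratio of cleaved versus uncleaved CCF4-AM substrate, read after 2 h substrate loading. Cells were HCT116 carrying the p53-responsive beta-lactamase reporter, dosed 16 h at 37C, 5% CO2; CellTiter-Glo measured in parallel.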

[13] = CCTE_Shafer_MEA_acute_spike_number: CCTE's Neural Acute Assay for Total Number of Spikes, Shafer Lab (AID 2284008);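 also: curve fitted for decrease in spike count so AC50 reflects inhibitors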
Outline: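 Rat primary cortical neurons on 48-well MEA plates, DIV 13 or 15, at 37 C. 40 min baseline then 40 min with compound (0.03-40 uM); spikes detected at 8x rms noise, expressed as percent change from baseline.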

[14] = CCTE_Shafer_MEA_acute_firing_rate_mean: CCTE's Neural Acute Assay for Mean Firing Rate, Shafer Lab (AID 2284009);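 also: analyzed for loss of signal so actives lower firing rate relative to DMSO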
Outline: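 Primary rat cortical neurons on 16-electrode MEA wells were exposed on DIV 13 or 15 to compound (0.03-40 uM). Spike counts per recording time, averaged over electrodes, were compared between 40-min baseline and 40-min post-exposure recordings as percent change.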

[15] = CCTE_Shafer_MEA_acute_burst_number: CCTE's Neural Acute Assay for Single-Electrode Bursts, Shafer Lab (AID 2284013)
Outline: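 Primary rat cortical neurons on 16-electrode MEA wells, DIV 13 or 15, exposed to compound (0.03-40 uM; ≥3 wells); 40-min recordings at 37 C before and after treatment. Burst count expressed as percent change from baseline, DMSO as negative control.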

Measured: AC50

CCCC[N+](CCCC)(CCCC)CCCC
inactive: [1] | [2] | [3] | [4] | [5] | [6] | [7] | [8] | [9] | [10] | [11] | [12]
active: [13] 4.44 nM | [14] 3.01 nM | [15] 1.52 nM
